The whole screen tested about 360,000 compounds, of which about 1,500 (0.42%) were called active. Cut-off read from the data, not from the text of the source: active = inhibition above about 13% (passing the limit was not always enough); inactive = the rest. The full list was thinned out, with actives kept by preference.

For this experiment, the target named is Lon protease (Escherichia coli (strain K12)) (UniProt P0A9M0). In words: E. coli eLon protease inhibition – biochemical, fluorescence polarization, primary screen (AID 602123).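 Note: 0% = enzyme with probe and DMSO and 100% = no enzyme.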 To be noted: purified E. coli Lon protease, at 7.94 µM, hits give high values. On the technique in general: Fluorescence polarisation rises when a labelled molecule tumbles more slowly, as on binding a larger partner.
Chain of Lon protease (Escherichia coli (strain K12)) (P0A9M0 whole entry, looked up): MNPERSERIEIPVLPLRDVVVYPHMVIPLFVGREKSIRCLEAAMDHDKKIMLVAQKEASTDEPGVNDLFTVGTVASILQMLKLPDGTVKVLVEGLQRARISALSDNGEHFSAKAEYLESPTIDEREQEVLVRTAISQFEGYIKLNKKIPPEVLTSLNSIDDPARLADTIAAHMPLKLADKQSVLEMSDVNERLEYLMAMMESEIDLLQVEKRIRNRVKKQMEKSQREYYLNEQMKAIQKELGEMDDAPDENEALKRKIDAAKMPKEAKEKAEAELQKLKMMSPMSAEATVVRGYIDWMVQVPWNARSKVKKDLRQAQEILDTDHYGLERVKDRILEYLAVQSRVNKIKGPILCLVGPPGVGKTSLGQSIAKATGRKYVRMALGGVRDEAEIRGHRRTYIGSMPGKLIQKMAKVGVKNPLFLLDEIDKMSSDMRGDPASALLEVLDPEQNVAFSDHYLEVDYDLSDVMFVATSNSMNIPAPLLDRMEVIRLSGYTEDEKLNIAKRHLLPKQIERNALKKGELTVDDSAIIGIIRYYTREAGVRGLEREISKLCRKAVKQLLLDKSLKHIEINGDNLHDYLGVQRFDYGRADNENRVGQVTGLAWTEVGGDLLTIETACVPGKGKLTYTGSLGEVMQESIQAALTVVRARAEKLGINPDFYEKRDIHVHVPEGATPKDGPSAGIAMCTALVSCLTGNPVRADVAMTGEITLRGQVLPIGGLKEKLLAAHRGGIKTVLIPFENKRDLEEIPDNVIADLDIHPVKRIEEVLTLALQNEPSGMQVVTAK
As for `Cc1ccc(N(C(=O)c2sc(C)nc2C)C(C(=O)NC(C)(C)C)c2ccncc2)cc1` (stereo unspecified), the inhibition was 2.66% (inactive).
Regarding `C/C(=N\NC(=O)NC1CCCCC1)c1ccc(OC(F)F)cc1OC(F)F`, the inhibition was -5.36% (inactive).
With `Cc1cc(Br)cn2c(Cc3ccsc3)c(-c3ccc(C#N)cc3)nc12`, the inhibition is 50.3% (active).
The value for `CSc1ccc(S(=O)(=O)N2CCC(C(=O)NCCc3ccccc3)CC2)cc1` was 11% (inactive).
Take `Cc1cccc(N2CCC(NCc3c(C(=O)N4CCCCC4)nc4c(C)cccn34)CC2)c1`: the inhibition is 29% (active).
Take `COCCn1c(N)c(N(Cc2ccccc2)C(=O)C2CCCCC2)c(=O)[nH]c1=O`: the inhibition is -5.01% (inactive).
The same measure for `CN1CCN(S(=O)(=O)c2ccc(N3CCN(S(=O)(=O)c4cccs4)CC3)nc2)CC1`: -1.23% (inactive).
The same measure for `CCN(CCNC(=O)C1=C(C)C(=O)OC12CCC(C)CC2)c1ccccc1` (stereo unspecified): 2.56% (inactive); for `COc1ccc(C2=CC(c3cccc(OC)c3)n3nnnc3N2)cc1` (stereo unspecified): 16.1% (active); for `O=C(NC(=O)c1ccc(Cl)c(Cl)c1)OC1CCS(=O)(=O)C1` (stereo unspecified): -3.19% (inactive).
The value for `CCc1cc2c(=O)c(-c3ccon3)c(N)oc2cc1OC` was -12.2% (inactive); that for `COc1cc(Cl)c(C)cc1NC(=O)CSc1nnc(-c2ccco2)n1CC(C)C` was -5.33% (inactive).
As to `N#CC1=C(N)OC2=C(C(=O)CCC2)C1C1CC=CCC1` (stereo unspecified), the inhibition is 20% (active).
The value for `COCC(C)NC(=O)CSc1nc2nn(-c3ccccc3)c(=O)c-2c2n1CCCCC2` (stereo unspecified) was 8.05% (inactive); that for `COc1ccc(CC(=O)N2N=C(C)CC2(O)C(F)(F)F)cc1` (stereo unspecified) was -7.36% (inactive); that for `CCC(=O)c1ccc(OCC(=O)N(CC)CC2COc3ccccc3O2)cc1` (stereo unspecified) was 5.37% (inactive).
For `CCS(=O)(=O)n1nc(-c2ccccc2)nc1SCc1ccccc1`, the inhibition was 0.39% (inactive).
For the molecule `COc1ccc(OC)c(NC(=O)Cc2cccs2)c1`, the inhibition was 32.4% (active).
As for `CCOCCN(C=O)c1cccc(OC)c1`, the inhibition was 32.6% (active).
With `COC(=O)Nc1ccc(S(=O)(=O)N2CCN(CCN3C(=O)C4C5C=CC(C5)C4C3=O)CC2)cc1` (stereo unspecified), the inhibition was -1.58% (inactive).
In the case of `CC(C)NC(=O)Nc1cccc2c1O[C@@H](CN(C)S(=O)(=O)c1ccc(F)cc1)[C@@H](C)CN([C@H](C)CO)C2=O`, the inhibition is -17.1% (inactive).
For the molecule `CSc1ccc(C(=O)C2CCCN(C(=O)c3ccc(C)nc3)C2)cc1` (stereo unspecified), the inhibition was -8.1% (inactive).
With `Cc1cccc(-c2nnc(SCC(=O)O)n2Cc2ccccc2)c1`, the inhibition is -7.43% (inactive).
The value for `O=C(COc1ccc(/C=N/NS(=O)(=O)c2ccccc2)cc1)NCCc1ccccc1` was -5.95% (inactive).
The value for `COc1ccc(Cl)cc1-n1c(C)cc(C(=O)OCC(=O)N2CC(=O)Nc3ccccc32)c1C` was 7.08% (inactive); that for `O=C(OCc1cn([C@H]2C[C@H](c3ccccc3)N(C(=O)c3cccs3)C[C@@H]2O)nn1)c1ccccc1` was 2.92% (inactive).
Turning to `O=C(CSc1n[nH]c(-c2cccnc2)n1)Nc1ccnc2ccccc12`, the inhibition is -1.63% (inactive).
On to `CC1Cc2cc(/C(O)=C3\C(=O)C(=O)N(Cc4cccnc4)C3c3ccccc3F)ccc2O1` (stereo unspecified), for which the inhibition was -8.03% (inactive).
Turning to `O=C(COC(=O)Cn1cnc2ccccc21)Nc1cccc2c1C(=O)c1ccccc1C2=O`, the inhibition was 49.2% (active).
Turning to `COC(=O)[C@]12CCCCC=C1N(CCC1=CCCCC1)C(=O)[C@H](CC(=O)NCC1CCCCC1)C2`, the inhibition was -2.93% (inactive).
Turning to `COc1ccc(NC(=S)NCc2cccs2)c(OC)c1`, the inhibition was -8.04% (inactive).
The same measure for `Cc1cc2nc3c(=O)n(Cc4ccccc4)c(=O)[nH]c3nc2cc1N`: 182% (active); for `CCCCC(O)(CCCC)C(=O)NN(C(=O)CCl)c1ccccc1`: -2.85% (inactive).
The value for `CC(C)NC(=O)N1Cc2cc(C(=O)NCC(F)(F)F)nc(-c3cccc(-c4cc5ccccc5o4)c3)c2[C@@H]1CCO` was 1.84% (inactive); that for `O=C(CSCc1ccc([N+](=O)[O-])cc1)Nc1cccc(C(=O)Nc2ccccc2C(=O)O)c1` was -7.21% (inactive); that for `Cc1cccc(C)c1N1CCN(S(=O)(=O)N2CCOCC2)CC1` was 21.5% (active).
Turning to `COc1ccc(C(=O)NCc2nnc(SCCOc3ccccc3)n2C)cc1`, the inhibition was 19.3% (active).
Turning to `CCCOn1c(-n2nc(C)cc2C)nc2ccccc2c1=O`, the inhibition was -4.29% (inactive).
For the molecule `CCOC(=O)N1CCC(NC(=O)CCc2cn(C)c3ccccc23)CC1`, the inhibition was -2.75% (inactive).
With `Cc1ccccc1Nc1nc(N)nc(CSc2nnc3ccccn23)n1`, the inhibition was 7.49% (inactive).
On to `Clc1ccccc1CSc1nnc(-c2ccco2)c(-c2ccco2)n1`, for which the inhibition is 41.5% (active).
As for `CCn1cc(/C=C(\NC(=O)c2ccc(C)cc2)C(=O)NCCN2CCOCC2)c2ccccc21`, the inhibition is -56.3% (inactive).
With `Cc1ccc(Cc2c(-c3ccco3)nc3ccc(Cl)cn23)cc1`, the inhibition was -7.56% (inactive).
As for `CCn1c(=S)[nH]c2cc(S(=O)(=O)N3CCOCC3)ccc21`, the inhibition is 3.25% (inactive).
Regarding `O=C1C(C=NCC2CCCO2)=C(O)c2ccccc21` (stereo unspecified), the inhibition was 3.5% (inactive).
In the case of `O=C(CCCn1c(=O)oc2ccccc21)Nc1cccnc1`, the inhibition is 0.74% (inactive).
As to `COCCNC(=O)Nc1ccc2nc(-c3ccco3)c(-c3ccco3)nc2c1`, the inhibition is 25.9% (active).
Regarding `CCOC(=O)c1cccc(NC(=O)C2CCCN(S(=O)(=O)c3cnc[nH]3)C2)c1` (stereo unspecified), the inhibition is -1.61% (inactive).
As to `O=C(C1=C(O)C(=O)N(Cc2ccccc2)C1c1cccnc1)c1ccco1` (stereo unspecified), the inhibition is -4.41% (inactive).
For `CSc1nc(C)nc(C2CC2)c1C#N`, the inhibition is 5.92% (inactive).
In the case of `COc1ccc(NC(=O)CSc2nnc(Cc3ccccc3)c(=O)n2N)cc1`, the inhibition was 1.33% (inactive).
The value for `c1cc(-n2cnnn2)ccc1NC1=NCCC1` was -0.06% (inactive); that for `O=C(Cc1ccc(S(=O)(=O)N2CCCC2)s1)NC1CCCCCC1` was -1.79% (inactive); that for `COc1cccc(CNC(=O)CCC2CCCN(C(=O)c3ccc(F)c(Cl)c3)C2)c1` (stereo unspecified) was -13.9% (inactive).
The value for `CCN1CC=C2C(C#N)=C(N)C(C#N)(C#N)[C@H](c3ccoc3)[C@H]2C1` was 120% (active); that for `CC(=O)N1CC(C)c2scc(C)[n+]2-c2ccccc21` (stereo unspecified) was 20.3% (inactive); that for `Cc1nn(C)c(C)c1CN(C(=O)CCc1nnc(Cc2c[nH]c3ccccc23)o1)C(C)C` was 12.7% (inactive).
`N#Cc1cc([N+](=O)[O-])ccc1NCC1CCCO1` (stereo unspecified): the inhibition was 7.82% (inactive).
For the molecule `O=C(Nc1ccc(F)c(Cl)c1)C1CCN(S(=O)(=O)c2cccnc2)CC1`, the inhibition is 1.53% (inactive).
Take `CCCN1C2CCCC1CC(NC(=O)c1cccc(OC)c1)C2` (stereo unspecified): the inhibition is -6.23% (inactive).
The same measure for `Cc1ccc(Sc2ccncc2S(N)(=O)=O)cc1`: -17.1% (inactive).
For the molecule `CCOCCCNC(=O)C(NC(=O)c1ccccc1O)c1ccccc1` (stereo unspecified), the inhibition was 10.1% (inactive).
The same measure for `CCOC(=O)Cn1c(SC)nc2sc3c(c2c1=O)CC(C)(C)OC3`: -4.5% (inactive).
With `CCOC(=O)C(=CNNc1ccsc1C(=O)OC)C(=O)OCC`, the inhibition is -2.58% (inactive).
The value for `CCS(=O)(=O)N1CCCC(C(=O)NCCCN(C)Cc2ccccc2)C1` (stereo unspecified) was 0.57% (inactive); that for `Cc1cc(NC(=O)C(C)N2C(=O)c3ccccc3S2(=O)=O)no1` (stereo unspecified) was -0.19% (inactive).
Consider `CC(C)Oc1ccccc1C(=O)NC(CO)C(=O)O` (stereo unspecified), for which the inhibition was -0.19% (inactive).
The same measure for `CCOc1cc(S(=O)(=O)NC2CC(C)(C)NC(C)(C)C2)ccc1F`: -9.09% (inactive); for `COc1ccc(OC)c(NC(=O)N[C@H](Cc2ccccc2)C(=O)NN)c1`: -10.1% (inactive).
The same measure for `COc1ccc(S(=O)(=O)N2CCOCC2)cc1NC(=O)CSc1cc(C)ccc1C`: -9.45% (inactive); for `Cn1cc(CCC(=O)NC2CC2)c2ccccc21`: 0.25% (inactive).
`COc1ccc(-c2cc(NC(C)=O)c3ncc(-c4cc(OC)c(OC)c(OC)c4)n3c2)cn1`: the inhibition is 2.07% (inactive).
Turning to `O=C1CCC(=O)N1c1ccc(NCCc2ccccc2F)c([N+](=O)[O-])c1`, the inhibition was 0.67% (inactive).
For `CSc1ncccc1C(=O)NCC(c1ccco1)N1CCCCC1` (stereo unspecified), the inhibition is 2.84% (inactive).
As to `CCCN1C(=O)C(NC(C)=O)c2cc(OC)ccc21` (stereo unspecified), the inhibition was 16.3% (active).
With `CCNC(=S)N1CCN(S(=O)(=O)c2ccc(Cl)s2)CC1`, the inhibition was 3.82% (inactive).
The same measure for `CCCCCCCCOC1OC(CO)C(O)C(O)C1NC(C)=O` (stereo unspecified): 5.86% (inactive); for `CCn1nnnc1SCC(=O)c1ccc(C)cc1C`: -3.48% (inactive).
The value for `COc1ccc(NC(=O)CN2C(=O)COc3ccc(S(=O)(=O)N4CCOCC4)cc32)c(OC)c1` was -3.19% (inactive); that for `Cc1ccn2cc(-c3nonc3C)cc2c1` was 25.1% (active).
As for `C=CCc1cccc2cc(C(=O)Nc3ccc(NC(C)=O)cc3)c(=O)oc12`, the inhibition is -3.06% (inactive).
The same measure for `COc1ccc(-c2onc3ccc(C(C)=O)cc23)cc1`: 97% (active); for `O=C(Cn1cnc2ccccc21)Nc1ccccc1-c1ccccc1`: -15.9% (inactive); for `COc1cc(OC)c2ccc(=O)oc2c1C(CCN1CCN(c2ccccc2)CC1)c1ccc2c(c1)OCO2` (stereo unspecified): -2.01% (inactive).
As to `Cc1ccc(C(=O)O)c(NC=O)c1OCc1ccccc1`, the inhibition is -0.93% (inactive).
With `CN(C(=O)COC(=O)Cn1cnc2c1c(=O)n(C)c(=O)n2C)C1(C#N)CCCCC1`, the inhibition is -2.86% (inactive).
As for `Cn1cc(CCC(=O)N2CCCC(C(=O)c3ccc(C(C)(C)C)cc3)C2)cn1` (stereo unspecified), the inhibition was -1.82% (inactive).
With `CCOC(=O)c1cc2cc(OC)ccc2n1C1CCN(C)CC1`, the inhibition is 3.4% (inactive).
The value for `COC(=O)c1cc(NC(=O)c2cc(C(C)(C)C)nn2Cc2cccc(C)c2)ccc1N1CCOCC1` was 7.4% (inactive); that for `Cc1ccc(NC(=O)Cc2nnc(SCC(=O)Nc3nncs3)n2C)cc1` was 45.4% (active).
In the case of `CC(C)N1CCC(=NNc2ccc([N+](=O)[O-])cc2S(=O)(=O)N2CCOCC2)CC1`, the inhibition was 1.91% (inactive).

Usually inhibition stands for the relative decrease from the control value, in per cent.

Values taken from PubChem BioAssay AID602123 (The Scripps Research Institute Molecular Screening Center, 2011).
